Out of some 5,500 compounds screened, about 2,000 (36%) were called active. Another 18% or so got no clear call; they are omitted. Cut-off read from the data, not from the text of the source: active = normalized growth mostly below about 0.91 (no sharp cut-off); inconclusive = no clear call, values can overlap the other calls; inactive = mostly above about 0.92. The list shows a part of the results.
Test: chemical genetic growth profiling, strain panel (AID 1159580);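 note: tested at 20 µM; growth read once vehicle control cultures reached saturation at 30 °C; 1 = growth at the plate median or of vehicle wells; lower values mean less growth of the strain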
Settings: growth OD

Measured: normalized growth

NNC(=O)c1ccncc1
inactive: S. cerevisiae deletion strains, locus YJR075W, strain HOC1, active compounds read low 1.01 | S. cerevisiae deletion strains, locus YKL009W, strain mrt4, active compounds read low 0.98 | S. cerevisiae deletion strains, locus YKL068W, active compounds read low 0.992 | S. cerevisiae deletion strains, locus YKL085W, strain MDH1 (second series), active compounds read low 0.991 | S. cerevisiae deletion strains, locus YKL085W, strain MDH1, active compounds read low 0.991 | S. cerevisiae deletion strains, locus YKL160W, strain elf1, active compounds read low 1.04 | S. cerevisiae deletion strains, locus YKL190W, strain CNB1, active compounds read low 0.992 | S. cerevisiae deletion strains, locus YKR001C, strain vps1, active compounds read low 0.993 | S. cerevisiae deletion strains, locus YKR026C, strain gcn3, active compounds read low 1.01 | S. cerevisiae deletion strains, locus YKR091W, strain srl3, active compounds read low 1 | S. cerevisiae deletion strains, locus YLL001W, strain dnm1, active compounds read low 1.03 | S. cerevisiae deletion strains, locus YLL026W, active compounds read low 1.03 | S. cerevisiae deletion strains, locus YLL041C, strain sdh2, active compounds read low 1 | S. cerevisiae deletion strains, locus YLR027C, strain aat2, active compounds read low 1.03 | S. cerevisiae deletion strains, locus YLR039C, strain RIC1, active compounds read low 1.05 | S. cerevisiae deletion strains, locus YLR058C, strain SHM2, active compounds read low 1.01 | S. cerevisiae deletion strains, locus YLR102C, strain apc9, active compounds read low 0.998 | S. cerevisiae deletion strains, locus YLR113W, strain HOG1, active compounds read low 1.01 | S. cerevisiae deletion strains, locus YLR221C, strain rsa3, active compounds read low 0.986 | S. cerevisiae deletion strains, locus YLR258W, strain gsy2, active compounds read low 0.99 | S. cerevisiae deletion strains, locus YLR262C, strain YPT6 (second series), active compounds read low 1.03 | S. cerevisiae deletion strains, locus YLR262C, strain YPT6, active compounds read low 1.01 | S. cerevisiae deletion strains, locus YLR268W, strain sec22, active compounds read low 0.991 | S. cerevisiae deletion strains, locus YLR320W, strain mms22, active compounds read low 0.986 | S. cerevisiae deletion strains, locus YLR330W, strain CHS5, active compounds read low 1.01 | S. cerevisiae deletion strains, locus YLR342W, strain FKS1 (second series), active compounds read low 1.01 | S. cerevisiae deletion strains, locus YLR342W, strain FKS1, active compounds read low 1.02 | S. cerevisiae deletion strains, locus YLR357W, strain rsc2, active compounds read low 0.998 | S. cerevisiae deletion strains, locus YLR370C, strain arc18, active compounds read low 1.02 | S. cerevisiae deletion strains, locus YLR371W, strain rom2, active compounds read low 0.988 | S. cerevisiae deletion strains, locus YLR384C, strain iki3, active compounds read low 1.01 | S. cerevisiae deletion strains, locus YLR418C, strain cdc73, active compounds read low 0.964 | S. cerevisiae deletion strains, locus YML016C, strain PPZ1, active compounds read low 1.01 | S. cerevisiae deletion strains, locus YML032C, strain rad52, active compounds read low 0.995 | S. cerevisiae deletion strains, locus YML120C, strain ndi1, active compounds read low 1.06 | S. cerevisiae deletion strains, locus YML124C, strain tub3, active compounds read low 0.988 | S. cerevisiae deletion strains, locus YMR058W, strain fet3, active compounds read low 1.04 | S. cerevisiae deletion strains, locus YMR078C, strain ctf18, active compounds read low 1 | S. cerevisiae deletion strains, locus YMR125W, strain sto1, active compounds read low 1.02 | S. cerevisiae deletion strains, locus YMR129W, active compounds read low 1 | S. cerevisiae deletion strains, locus YMR205C, strain PFK2, active compounds read low 1.03 | S. cerevisiae deletion strains, locus YMR223W, strain ubp8, active compounds read low 0.974 | S. cerevisiae deletion strains, locus YMR231W, strain pep5, active compounds read low 0.995 | S. cerevisiae deletion strains, locus YMR307W, strain GAS1, active compounds read low 0.997 | S. cerevisiae deletion strains, locus YNL067W, strain RPL9B, active compounds read low 0.996 | S. cerevisiae deletion strains, locus YNL071W, strain lat1, active compounds read low 0.996 | S. cerevisiae deletion strains, locus YNL153C, strain GIM3, active compounds read low 1.01 | S. cerevisiae deletion strains, locus YNL183C, strain NPR1, active compounds read low 0.948 | S. cerevisiae deletion strains, locus YNL209W, strain ssb2, active compounds read low 1 | S. cerevisiae deletion strains, locus YNL233W, strain BNI4, active compounds read low 1.01 | S. cerevisiae deletion strains, locus YNL248C, strain rpa49, active compounds read low 0.988 | S. cerevisiae deletion strains, locus YNL250W, strain rad50, active compounds read low 0.977 | S. cerevisiae deletion strains, locus YNL271C, strain bni1, active compounds read low 0.985 | S. cerevisiae deletion strains, locus YNL298W, strain CLA4, active compounds read low 0.986 | S. cerevisiae deletion strains, locus YNL307C, strain MCK1, active compounds read low 0.995 | S. cerevisiae deletion strains, locus YNL322C, strain KRE1 (second series), active compounds read low 1.02 | S. cerevisiae deletion strains, locus YNR049C, strain mso1, active compounds read low 1.01 | S. cerevisiae deletion strains, locus YNR052C, strain pop2, active compounds read low 1 | S. cerevisiae deletion strains, locus YOL012C, strain htz1 0.873 | S. cerevisiae deletion strains, locus YOL147C, strain pex11, active compounds read low 0.994 | S. cerevisiae deletion strains, locus YOR001W, strain rrp6, active compounds read low 1.03 | S. cerevisiae deletion strains, locus YOR061W, strain CKA2, active compounds read low 1.02 | S. cerevisiae deletion strains, locus YOR069W, strain VPS5, active compounds read low 1 | S. cerevisiae deletion strains, locus YOR070C, strain gyp1, active compounds read low 1 | S. cerevisiae deletion strains, locus YOR080W, strain dia2, active compounds read low 1.01 | S. cerevisiae deletion strains, locus YOR083W, strain WHI5, active compounds read low 1 | S. cerevisiae deletion strains, locus YOR106W, strain vam3, active compounds read low 1.04 | S. cerevisiae deletion strains, locus YOR136W, strain idh2, active compounds read low 0.998 | S. cerevisiae deletion strains, locus YOR144C, strain elg1, active compounds read low 0.994 | S. cerevisiae deletion strains, locus YOR184W, strain ser1, active compounds read low 0.981 | S. cerevisiae deletion strains, locus YOR231W, strain MKK1, active compounds read low 0.992 | S. cerevisiae deletion strains, locus YOR265W, strain rbl2, active compounds read low 1.01 | S. cerevisiae deletion strains, locus YOR270C, strain vph1, active compounds read low 1 | S. cerevisiae deletion strains, locus YOR290C, strain snf2, active compounds read low 0.965 | S. cerevisiae deletion strains, locus YOR316C, strain cot1, active compounds read low 0.997 | S. cerevisiae deletion strains, locus YPL051W, strain arl3, active compounds read low 1.02 | S. cerevisiae deletion strains, locus YPL055C, strain LGE1, active compounds read low 1.01 | S. cerevisiae deletion strains, locus YPL078C, strain atp4, active compounds read low 1.06 | S. cerevisiae deletion strains, locus YPL106C, strain sse1, active compounds read low 1.01 | S. cerevisiae deletion strains, locus YPL240C, strain hsp82, active compounds read low 1.02 | S. cerevisiae deletion strains, locus YPL256C, strain CLN2, active compounds read low 0.966 | S. cerevisiae deletion strains, locus YPR119W, strain clb2, active compounds read low 0.987 | S. cerevisiae deletion strains, locus YPR141C, strain kar3, active compounds read low 0.99 | S. cerevisiae deletion strains, locus YPR163C, strain tif3, active compounds read low 0.987 | S. cerevisiae deletion strains, locus YPR167C, strain met16, active compounds read low 0.981 | S. cerevisiae deletion strains, strain wtn01, active compounds read low 0.98 | S. cerevisiae strains, strain wild type, active compounds read low 1
